Measured values as given in PubChem BioAssay AID1159580 (chemical genetic matrix, 2015).
Where “and” joins values, the source holds several entries; their conditions need not be identical. Equal entries are not always repeated. The campaign covered roughly 5,500 compounds. About 2,000 (36%) were called active. Not shown: some 18% with an inconclusive outcome. The list shows a part of the results. A number with no mark means an inactive call. Rule as the data show it: active = normalized growth mostly below about 0.91 (no sharp cut-off); inconclusive = no clear call, values can overlap the other calls; inactive = mostly above about 0.92.

Test: chemical genetic growth profiling, strain panel (AID 1159580);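 also: tested at 20 µM; growth read once vehicle control cultures reached saturation at 30 °C; 1 = growth at the plate median or of vehicle wells; lower values mean less growth of the strain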
Conditions: growth OD

Q: With O=C(CCCN1CCC2(CC1)C(=O)NCN2c1ccccc1)c1ccc(F)cc1 as the compound, how does the normalized growth (S. cerevisiae deletion strains, locus YKL009W, strain mrt4, active compounds read low) read?
A: 0.977

Q: And the normalized growth (S. cerevisiae deletion strains, locus YKL068W, active compounds read low)?
A: 0.99

Q: What about the normalized growth (S. cerevisiae deletion strains, locus YKL085W, strain MDH1 (second series), active compounds read low) of the same compound?
A: 0.986

Q: What about the normalized growth (S. cerevisiae deletion strains, locus YKL085W, strain MDH1, active compounds read low) of the same compound?
A: 0.986

Q: What about the normalized growth (S. cerevisiae deletion strains, locus YKL160W, strain elf1, active compounds read low) of the same compound?
A: 0.946

Q: What about the normalized growth (S. cerevisiae deletion strains, locus YKL190W, strain CNB1, active compounds read low) of the same compound?
A: 0.99

Q: And the normalized growth (S. cerevisiae deletion strains, locus YKR001C, strain vps1, active compounds read low)?
A: 0.999

Q: And the normalized growth (S. cerevisiae deletion strains, locus YKR026C, strain gcn3, active compounds read low)?
A: 0.985

Q: And the normalized growth (S. cerevisiae deletion strains, locus YKR091W, strain srl3, active compounds read low)?
A: 0.97

Q: What about the normalized growth (S. cerevisiae deletion strains, locus YLL001W, strain dnm1, active compounds read low) of the same compound?
A: 1.01

Q: And the normalized growth (S. cerevisiae deletion strains, locus YLL026W, active compounds read low)?
A: 0.978

Q: What about the normalized growth (S. cerevisiae deletion strains, locus YLL041C, strain sdh2, active compounds read low) of the same compound?
A: 0.988

Q: What about the normalized growth (S. cerevisiae deletion strains, locus YLR027C, strain aat2, active compounds read low) of the same compound?
A: 0.99

Q: And the normalized growth (S. cerevisiae deletion strains, locus YLR039C, strain RIC1, active compounds read low)?
A: 0.995

Q: What about the normalized growth (S. cerevisiae deletion strains, locus YLR058C, strain SHM2, active compounds read low) of the same compound?
A: 0.975

Q: What about the normalized growth (S. cerevisiae deletion strains, locus YLR102C, strain apc9, active compounds read low) of the same compound?
A: 0.995

Q: And the normalized growth (S. cerevisiae deletion strains, locus YLR113W, strain HOG1, active compounds read low)?
A: 1.01

Q: And the normalized growth (S. cerevisiae deletion strains, locus YLR221C, strain rsa3, active compounds read low)?
A: 1.02

Q: What about the normalized growth (S. cerevisiae deletion strains, locus YLR258W, strain gsy2, active compounds read low) of the same compound?
A: 0.986

Q: What about the normalized growth (S. cerevisiae deletion strains, locus YLR262C, strain YPT6 (second series), active compounds read low) of the same compound?
A: 0.995

Q: What about the normalized growth (S. cerevisiae deletion strains, locus YLR262C, strain YPT6, active compounds read low) of the same compound?
A: 0.955

Q: What about the normalized growth (S. cerevisiae deletion strains, locus YLR268W, strain sec22, active compounds read low) of the same compound?
A: 0.93

Q: What about the normalized growth (S. cerevisiae deletion strains, locus YLR320W, strain mms22, active compounds read low) of the same compound?
A: 0.993

Q: What about the normalized growth (S. cerevisiae deletion strains, locus YLR330W, strain CHS5, active compounds read low) of the same compound?
A: 1

Q: And the normalized growth (S. cerevisiae deletion strains, locus YLR342W, strain FKS1 (second series), active compounds read low)?
A: 1.04

Q: And the normalized growth (S. cerevisiae deletion strains, locus YLR342W, strain FKS1, active compounds read low)?
A: 0.972

Q: And the normalized growth (S. cerevisiae deletion strains, locus YLR357W, strain rsc2, active compounds read low)?
A: 0.953

Q: And the normalized growth (S. cerevisiae deletion strains, locus YLR370C, strain arc18, active compounds read low)?
A: 0.98

Q: What about the normalized growth (S. cerevisiae deletion strains, locus YLR371W, strain rom2, active compounds read low) of the same compound?
A: 0.991

Q: And the normalized growth (S. cerevisiae deletion strains, locus YLR384C, strain iki3, active compounds read low)?
A: 0.982

Q: And the normalized growth (S. cerevisiae deletion strains, locus YLR418C, strain cdc73, active compounds read low)?
A: 0.976

Q: And the normalized growth (S. cerevisiae deletion strains, locus YML016C, strain PPZ1, active compounds read low)?
A: 0.995

Q: What about the normalized growth (S. cerevisiae deletion strains, locus YML032C, strain rad52, active compounds read low) of the same compound?
A: 0.991

Q: What about the normalized growth (S. cerevisiae deletion strains, locus YML120C, strain ndi1, active compounds read low) of the same compound?
A: 0.984

Q: What about the normalized growth (S. cerevisiae deletion strains, locus YML124C, strain tub3, active compounds read low) of the same compound?
A: 0.989

Q: What about the normalized growth (S. cerevisiae deletion strains, locus YMR058W, strain fet3, active compounds read low) of the same compound?
A: 0.987

Q: And the normalized growth (S. cerevisiae deletion strains, locus YMR078C, strain ctf18, active compounds read low)?
A: 0.985

Q: And the normalized growth (S. cerevisiae deletion strains, locus YMR125W, strain sto1, active compounds read low)?
A: 1

Q: And the normalized growth (S. cerevisiae deletion strains, locus YMR129W, active compounds read low)?
A: 0.965

Q: What about the normalized growth (S. cerevisiae deletion strains, locus YMR205C, strain PFK2, active compounds read low) of the same compound?
A: 1.05

Q: And the normalized growth (S. cerevisiae deletion strains, locus YMR223W, strain ubp8, active compounds read low)?
A: 0.992

Q: What about the normalized growth (S. cerevisiae deletion strains, locus YMR231W, strain pep5, active compounds read low) of the same compound?
A: 0.988

Q: And the normalized growth (S. cerevisiae deletion strains, locus YMR307W, strain GAS1, active compounds read low)?
A: 1.08 and 1.02

Q: And the normalized growth (S. cerevisiae deletion strains, locus YNL067W, strain RPL9B, active compounds read low)?
A: 0.985

Q: What about the normalized growth (S. cerevisiae deletion strains, locus YNL071W, strain lat1, active compounds read low) of the same compound?
A: 0.995

Q: What about the normalized growth (S. cerevisiae deletion strains, locus YNL128W, strain TEP1, active compounds read low) of the same compound?
A: 0.989

Q: And the normalized growth (S. cerevisiae deletion strains, locus YNL153C, strain GIM3, active compounds read low)?
A: 0.969

Q: What about the normalized growth (S. cerevisiae deletion strains, locus YNL175C, strain NOP13, active compounds read low) of the same compound?
A: 1.01

Q: What about the normalized growth (S. cerevisiae deletion strains, locus YNL183C, strain NPR1, active compounds read low) of the same compound?
A: 0.934

Q: What about the normalized growth (S. cerevisiae deletion strains, locus YNL197C, strain WHI3, active compounds read low) of the same compound?
A: 1.01

Q: What about the normalized growth (S. cerevisiae deletion strains, locus YNL209W, strain ssb2, active compounds read low) of the same compound?
A: 0.998

Q: And the normalized growth (S. cerevisiae deletion strains, locus YNL224C, strain SQS1, active compounds read low)?
A: 1.01

Q: And the normalized growth (S. cerevisiae deletion strains, locus YNL233W, strain BNI4, active compounds read low)?
A: 0.994

Q: What about the normalized growth (S. cerevisiae deletion strains, locus YNL248C, strain rpa49, active compounds read low) of the same compound?
A: 0.928

Q: And the normalized growth (S. cerevisiae deletion strains, locus YNL250W, strain rad50, active compounds read low)?
A: 0.972

Q: And the normalized growth (S. cerevisiae deletion strains, locus YNL271C, strain bni1, active compounds read low)?
A: 1

Q: And the normalized growth (S. cerevisiae deletion strains, locus YNL298W, strain CLA4, active compounds read low)?
A: 0.999

Q: And the normalized growth (S. cerevisiae deletion strains, locus YNL307C, strain MCK1, active compounds read low)?
A: 0.989

Q: And the normalized growth (S. cerevisiae deletion strains, locus YNL322C, strain KRE1 (second series), active compounds read low)?
A: 0.968

Q: What about the normalized growth (S. cerevisiae deletion strains, locus YNL322C, strain KRE1, active compounds read low) of the same compound?
A: 0.999

Q: And the normalized growth (S. cerevisiae deletion strains, locus YNR049C, strain mso1, active compounds read low)?
A: 0.955

Q: And the normalized growth (S. cerevisiae deletion strains, locus YNR052C, strain pop2, active compounds read low)?
A: 0.999

Q: What about the normalized growth (S. cerevisiae deletion strains, locus YOL006C, strain TOP1, active compounds read low) of the same compound?
A: 0.903

Q: And the normalized growth (S. cerevisiae deletion strains, locus YOL012C, strain htz1)?
A: 1.37

Q: And the normalized growth (S. cerevisiae deletion strains, locus YOL147C, strain pex11, active compounds read low)?
A: 0.999

Q: What about the normalized growth (S. cerevisiae deletion strains, locus YOR001W, strain rrp6, active compounds read low) of the same compound?
A: 0.984

Q: What about the normalized growth (S. cerevisiae deletion strains, locus YOR061W, strain CKA2, active compounds read low) of the same compound?
A: 0.964

Q: What about the normalized growth (S. cerevisiae deletion strains, locus YOR069W, strain VPS5, active compounds read low) of the same compound?
A: 0.999

Q: And the normalized growth (S. cerevisiae deletion strains, locus YOR070C, strain gyp1, active compounds read low)?
A: 0.986

Q: What about the normalized growth (S. cerevisiae deletion strains, locus YOR080W, strain dia2, active compounds read low) of the same compound?
A: 0.96

Q: What about the normalized growth (S. cerevisiae deletion strains, locus YOR083W, strain WHI5 (second series), active compounds read low) of the same compound?
A: 1.03

Q: And the normalized growth (S. cerevisiae deletion strains, locus YOR083W, strain WHI5, active compounds read low)?
A: 0.879 (active)

Q: What about the normalized growth (S. cerevisiae deletion strains, locus YOR106W, strain vam3, active compounds read low) of the same compound?
A: 0.959

Q: What about the normalized growth (S. cerevisiae deletion strains, locus YOR136W, strain idh2, active compounds read low) of the same compound?
A: 0.98

Q: What about the normalized growth (S. cerevisiae deletion strains, locus YOR144C, strain elg1, active compounds read low) of the same compound?
A: 0.994

Q: What about the normalized growth (S. cerevisiae deletion strains, locus YOR184W, strain ser1, active compounds read low) of the same compound?
A: 0.983

Q: What about the normalized growth (S. cerevisiae deletion strains, locus YOR231W, strain MKK1, active compounds read low) of the same compound?
A: 1

Q: What about the normalized growth (S. cerevisiae deletion strains, locus YOR265W, strain rbl2, active compounds read low) of the same compound?
A: 0.956

Q: What about the normalized growth (S. cerevisiae deletion strains, locus YOR270C, strain vph1, active compounds read low) of the same compound?
A: 0.972

Q: What about the normalized growth (S. cerevisiae deletion strains, locus YOR290C, strain snf2, active compounds read low) of the same compound?
A: 0.944

Q: And the normalized growth (S. cerevisiae deletion strains, locus YOR316C, strain cot1, active compounds read low)?
A: 0.986

Q: And the normalized growth (S. cerevisiae deletion strains, locus YPL051W, strain arl3, active compounds read low)?
A: 0.974

Q: What about the normalized growth (S. cerevisiae deletion strains, locus YPL055C, strain LGE1, active compounds read low) of the same compound?
A: 0.909 and 0.983

Q: What about the normalized growth (S. cerevisiae deletion strains, locus YPL078C, strain atp4, active compounds read low) of the same compound?
A: 0.964

Q: And the normalized growth (S. cerevisiae deletion strains, locus YPL106C, strain sse1, active compounds read low)?
A: 0.965

Q: What about the normalized growth (S. cerevisiae deletion strains, locus YPL240C, strain hsp82, active compounds read low) of the same compound?
A: 0.99

Q: And the normalized growth (S. cerevisiae deletion strains, locus YPL241C, strain CIN2, active compounds read low)?
A: 1.01

Q: What about the normalized growth (S. cerevisiae deletion strains, locus YPL256C, strain CLN2, active compounds read low) of the same compound?
A: 1.02

Q: What about the normalized growth (S. cerevisiae deletion strains, locus YPR119W, strain clb2, active compounds read low) of the same compound?
A: 0.987

Q: What about the normalized growth (S. cerevisiae deletion strains, locus YPR141C, strain kar3, active compounds read low) of the same compound?
A: 1

Q: And the normalized growth (S. cerevisiae deletion strains, locus YPR163C, strain tif3, active compounds read low)?
A: 1

Q: What about the normalized growth (S. cerevisiae deletion strains, locus YPR167C, strain met16, active compounds read low) of the same compound?
A: 0.999

Q: What about the normalized growth (S. cerevisiae deletion strains, strain wtn01, active compounds read low) of the same compound?
A: 0.987

Q: And the normalized growth (S. cerevisiae strains, strain wild type, active compounds read low)?
A: 0.99
